Only some compounds are listed: those with a hit (about 1.4% of all), similar ones and a draw of the others.
Polio RdRp inh – poliovirus RNA polymerase inhibition; % elongation, % (compound at 16.7 µg/mL); AID 588519; poliovirus polymerase elongation, fluorescence polarization; stronger effect = lower value; 150,000 tested, 0.66% active; in the data active means % elongation below about 90%
Target sequence (P03300 1749-2209 limits assumed): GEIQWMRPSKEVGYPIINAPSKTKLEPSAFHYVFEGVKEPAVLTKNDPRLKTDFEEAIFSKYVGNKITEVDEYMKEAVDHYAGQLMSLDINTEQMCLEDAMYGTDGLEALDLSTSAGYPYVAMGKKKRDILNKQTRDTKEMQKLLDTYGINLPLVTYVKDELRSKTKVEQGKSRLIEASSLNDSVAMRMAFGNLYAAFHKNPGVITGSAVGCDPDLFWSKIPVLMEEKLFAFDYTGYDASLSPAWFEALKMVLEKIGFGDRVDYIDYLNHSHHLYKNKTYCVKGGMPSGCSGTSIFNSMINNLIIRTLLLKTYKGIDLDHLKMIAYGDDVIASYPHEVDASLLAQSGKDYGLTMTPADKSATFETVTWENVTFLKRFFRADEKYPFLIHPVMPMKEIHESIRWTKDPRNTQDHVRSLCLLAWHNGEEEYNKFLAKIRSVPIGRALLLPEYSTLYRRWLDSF
Mtb MbtI inh – blocks the Mycobacterium tuberculosis siderophore enzyme MbtI; P9WFX0; purified MbtI enzyme, fluorescence intensity read-out; inhibition, % (concentration not given with the values); 100,000 tested, 0.89% active; in the data active means inhibition mostly above about 56%, no sharp cut-off; inactive means mostly below about 77%
AID504770 – growth inhibitors of E. coli YBA685 in a screen for V. cholerae RctB (chromosome II replication) inhibitors. 130,000 tested, 0.27% active. E. coli YBA685 rctB-dependent plasmid, OD600 growth, 3 h; stronger effect = lower value. AID 504770. z-score (concentration not given with the values); in the data active means z-score below about -2, passing the limit was not always enough
MenB inh – blocks the Mycobacterium tuberculosis MenB enzyme; P9WNP5; MenB enzyme assay, absorbance read-out; inhibition, % (test concentration not listed); 100,000 tested, 0.43% active; AID 540299; in the data active means inhibition above about 21%, passing the limit was not always enough
Numbers without * were called inactive; i = inactive; . = no result shown.

SMILES	Polio RdRp inh	Mtb MbtI inh	AID504770	MenB inh
COc1cccc(N(Cc2nnc3n2CCCCC3)C(=O)Nc2ccccc2)c1	114	.	.	.
CCNC(=S)NCc1ccc2c(c1)OCO2	106	-9	-1.4	-26
O=c1[nH]c(NCCO)c(I)c(=O)[nH]1	.	68*	-1.2	.
CCCc1ccc(OCC(=O)Nc2scc(-c3cccs3)c2C(=O)OC)cc1	74*	.	.	.
O=C(O)Cn1cc(C=C2C(=O)NC(=S)NC2=O)c2ccccc21	102	100*	0	-55
CCC1CCCCN1CCCNC(=O)c1cn(C)c2ccc(S(=O)(=O)N(C)C3CCCCC3)cc2c1=O (stereo not drawn)	30*	.	.	.
CC(C)Cn1cc(NC(=O)NCc2ccccc2Cl)c2ccccc2c1=O	41*	.	.	.
O=C(CCCSc1cccc[n+]1[O-])c1ccc(F)cc1	103	99*	0.15	-14
CCOC(=O)c1ccc(NC(=S)NC(C)c2ccc3c(c2)OCCO3)cc1 (stereo not drawn)	54*	-1	0.6	-23
CS(=O)(=O)c1nc2ccccc2s1	89*	.	0.35	7
CCCCNC(=O)CSc1nc(-c2ccc(OC)cc2)cc(C(F)(F)F)n1	105	.	.	.
S=C(c1cccc(OCc2ccccc2)c1)N1CCCCC1	94	73*	0.1	-34
O=C1CCCC/C1=C\Nc1nc(-c2ccccc2)cs1	104	-9	-0.1	.
CC(Sc1cccc[n+]1[O-])C(=O)NCC1CCCCC1 (stereo not drawn)	100	81*	1.4	5
N#Cc1c(N2CCCC(O)C2)nc(N)c2c(N)nc3c(c12)CC(=O)N3C12CC3CC(CC(C3)C1)C2 (stereo not drawn)	39*	-14	1.3	-25
CCC(C)NS(=O)(=O)c1ccc(S(=O)(=O)N(Cc2ccc(C)o2)C2CCCC2)cc1 (stereo not drawn)	102	-2	0.9	33*
O=C(CC1OC(=O)c2ccccc21)c1ccc(Cl)s1 (stereo not drawn)	85*	6	-0.2	-5
CCCc1cc2ccccc2o1	100	1	2.1	32*
CCOC(=O)c1ccc(NC(=O)NC(C)c2ccc3c(c2)OCO3)cc1 (stereo not drawn)	104	15	-0.45	-8
COc1ccccc1OCCn1cc(/C=C2/SC(=S)NC2=O)c2ccccc21	98	59*	0.5	-94
CCN(CC)S(=O)(=O)c1ccc(NC(=O)COc2ccc3c(C)cc(=O)oc3c2)cc1	102	-20	-0.8	7
Cc1nc2ccccc2c2oc(C(=O)NCCN3CCCCCC3)cc12	.	.	-0.3	.
Nc1c(-c2ccccc2)nc2sccn12	94	88*	1.8	81*
N#Cc1cc2c(nc1SCC(=O)O)CCC2	108	.	-2.4*	6
CCCN=C1NN=C(c2cc(C)n(Cc3ccc4c(c3)OCO4)c2C)CS1	108	-1	-1.2	-9
SMILES	Polio RdRp inh	Mtb MbtI inh	AID504770	MenB inh
COc1ccc(CNC(=O)C(CC(=O)N2CCOCC2)n2ccnc2)cc1 (stereo not drawn)	102	-5	-0.05	15
Cc1ccc2c(CC(=O)NCc3ccccc3)coc2c1C	1.0*	.	.	.
S=c1[nH]nc(CCCOc2ccc(Cl)cc2Cl)o1	87*	90*	-0.7	-39
CC(C)c1ccccc1NN	79*	.	0.75	11
CCc1ccc2nc(N3CCC(C(=O)NC4CC4)CC3)sc2c1	100	-4	-0.2	-2
CN(CC(=O)O)C1=NS(=O)(=O)c2ccccc21	103	1	-0.05	-5
Nc1ccc2c(c1)ncn2C1CCCCC1	85*	90	-0.9	-10
Cn1ncc(S(=O)(=O)Cc2ccccc2)c(Cl)c1=O	98	90*	-0.2	4
COC(=O)CC1C(=O)NCCN1C(=O)CSc1nc2ccccc2s1 (stereo not drawn)	95	97*	0.15	-56
COCCNC(=O)c1cc(-c2cccnc2)nc2ccc(S(=O)(=O)N3CCCCCC3)cc12	102	-19	0.75	2
N=C(N)SCP(=O)(c1ccccc1)c1ccccc1	99	21	0.65	49*
CC1(C)C(C(=O)O)N2C(=O)CC2S1(=O)=O (stereo not drawn)	105	-5	-2.4*	-20
CCOC(=O)c1ccccc1NC(=O)/C(C#N)=C/c1ccc(-c2ccc(Cl)cc2)o1	71	10	0.4	1
COc1ccc(C2C(C#N)=C(N)Oc3c2ccc2cccnc32)cc1 (stereo not drawn)	102	11	0.9	33*
CN(C)S(=O)(=O)c1cc(C(=O)NCCc2ccccc2)c(Cl)cc1Cl	.	.	0.55	.
Cc1ccnc(NS(=O)(=O)c2ccc(NC(=O)c3ccc(C)c(C)c3)cc2)n1	107	.	.	.
Cc1cc(C(=O)NN2C3CSC2CS3)no1	99	-4	-0.25	75*
C=CCn1c(Cc2ccccc2)nnc1SCC(=O)N1CCc2ccccc21	102	-8	-0.35	4
CCN(CC)C(=O)CSc1nnc(-c2ccco2)n1CC1CCCO1 (stereo not drawn)	99	6	0.45	-21
C=CCN1C(=O)CS/C1=C(\C#N)S(=O)(=O)c1ccc(C)cc1	98	1	-2.9*	-69
CCOC(=O)c1sc(S(C)=O)c2c1CCCC2=O (stereo not drawn)	98	63*	-0.25	19
COC(=O)c1c(NC(=O)COc2ccc(OC)cc2)sc2c1CCCC2	.	.	-0.75	.
CC1(C)Cc2nc(NCCO)c(C#N)cc2CO1	.	110	-0.45	.
Cc1ccc(C(=O)OCC(=O)c2ccccc2)s1	103	-4	-0.5	-19
Cc1c(C(=O)Nc2ccncc2)oc2ccccc12	101	-3	0.6	38*
SMILES	Polio RdRp inh	Mtb MbtI inh	AID504770	MenB inh
O=c1/c(=C\c2ccccc2)sc2nc3ccccc3n12	97	29	-0.4	.
O=C(O)CCC(=O)c1cccs1	82*	-4	-0.3	.
CCN1CCN(CCC(=O)Nc2ccc(C)cc2)CC1	100	-1	-0.1	37*
CSC1=NC(C)(C)Cc2c(C)cccc21	90*	.	-0.65	0
O=C(CC1C(=O)Sc2[nH]c(=O)sc21)c1ccc(F)cc1 (stereo not drawn)	55	85*	-0.25	59*
COc1ccccc1C(=O)COC(=O)C1CC(=O)N(CCc2ccccc2)C1 (stereo not drawn)	110	-2	1.5	-45
CCN1C(=O)C(=Cc2ccc(-c3ccc(Br)c(Cl)c3)o2)C(=O)N(CC)C1=S	99	90*	1	4
CC(C)(C)c1ccc(-c2nnc(-c3ccc(N4CCOCC4)cc3)o2)cc1	101	i	0.65	35*
COc1ccc([C@H]2NC(=O)C(=C=[N-])C(=O)[C@@H]2[n+]2ccccc2)cc1	37*	.	0.45	-16
OCCNc1ccc(Cl)cc1	104	-5	0	1
Cn1cnnc1S/C=C/C(=O)c1ccc(Cl)cc1	102	85*	-1.3	-10
CC(C)c1ccc(NC(=S)Sc2ccc(F)cc2F)cc1	97	65*	-0.85	-12
O=C1OC(C2CCCCC2)=N/C1=C\c1ccccc1	102	13	-0.35	-7
CCOc1ccc(CCNC(=O)c2cnc3sc(N4CCCCCC4)nn3c2=O)cc1	107	.	.	.
CCOc1ccc(CCNc2ccc3nncn3n2)cc1OCC	.	.	-0.2	.
CCn1cc(C(=O)N2CCN(c3ccc(F)cc3)CC2)c(=O)c2cc(S(=O)(=O)N(C)C)ccc21	103	4	0.2	-6
COC(=O)c1sccc1Oc1ccc(C(F)(F)F)cc1NC(=O)Nc1ccc(Cl)cc1	103	-4	-0.05	-9
O=C1C=CC(=O)N1c1ccccc1C(F)(F)F	101	98*	-2.5*	.
O=c1/c(=C\c2ccncc2)sc2nc3ccccc3n12	63*	.	-0.4	-34
COc1ccc(OC)c(C(=O)CSC#N)c1	103	-45	1.9	-5
COC(=O)c1nn(-c2ccccc2)cc1OCC(=O)N1CCc2ccccc21	103	35	-0.05	-98

Screens deposited in PubChem BioAssay by ICCB-Longwood Screening Facility, Harvard Medical School.
